A short description of assay [1]: BSK_CASM3C_SRB: Viability Assessment in the BioMAP Diversity Plus: CASM3C Assay (AID 2283050).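 Also: total protein by SRB staining as cytotoxicity measure in parallel cultures; cells exposed to compound for 24 h.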 Particulars: primary human coronary artery smooth muscle cells.
Read-out in assay [2]: Tissue Factor, F3 (gene 2152)
Nature of the assay: BSK_CASM3C_TissueFactor: BioMAP Diversity Plus: CASM3C Assay for Tissue Factor Biomarker Activity (AID 2283052).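 Also: cell surface tissue factor protein level read by ELISA.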 Particulars: primary human coronary artery smooth muscle cells; actives raise or lower the signal.

Read-out in assay [3]: Interferon-gamma inducible Protein 10 (IP10), CXCL10 (gene 3627)
The assay is described as follows: BSK_hDFCGF_IP10: BioMAP Diversity Plus: hDFCGF Assay for Interferon-gamma inducible Protein 10 (IP10) Biomarker Activity (AID 2283053). Particulars: primary human foreskin fibroblasts; actives raise or lower the signal. In a few lines: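 ELISA quantification of IP-10 after a 24 h chemical exposure of human dermal foreskin fibroblast primary cultures. Both increases and decreases versus DMSO fitted.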

Read-out in assay [4]: Urokinase-type plasminogen activator receptor (uPAR), PLAUR (gene 5329)
Nature of the assay: BSK_CASM3C_uPAR: BioMAP Diversity Plus: CASM3C Assay for Urokinase-type plasminogen activator receptor (uPAR) Biomarker Activity (AID 2283054).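 Also: cell-surface uPAR protein level quantified by ELISA.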 Particulars: primary human coronary artery smooth muscle cells; actives raise or lower the signal.

Read-out in assay [5]: Vascular cell adhesion molecule 1 (VCAM1), VCAM1 (gene 7412)
The assay is described as follows: BSK_CASM3C_VCAM1: BioMAP Diversity Plus: CASM3C Assay for Vascular cell adhesion molecule 1 (VCAM1) Biomarker Activity (AID 2283055).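 Also: VCAM-1 protein level quantified by ELISA on the cells.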 Particulars: primary human coronary artery smooth muscle cells; actives raise or lower the signal.

Read-out in assay [6]: Epidermal growth factor receptor (EGFR), EGFR (gene 1956)
The assay is described as follows: BSK_hDFCGF_EGFR: BioMAP Diversity Plus: hDFCGF Assay for Epidermal growth factor receptor (EGFR) Biomarker Activity (AID 2283057). The note with it: primary human foreskin fibroblasts; actives raise or lower the signal. In short, it runs like this:
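EGFR levels by ELISA in human dermal fibroblast cultures, 24 h post-treatment, fitted bidirectionally versus DMSO. Parallel wells stained with sulforhodamine B to detect overt cytotoxicity.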

Read-out in assay [7]: Interleukin-8 (IL8), CXCL8 (gene 3576)
The assay is described as follows: BSK_hDFCGF_IL8: BioMAP Diversity Plus: hDFCGF Assay for Interleukin-8 (IL8) Biomarker Activity (AID 2283058). Particulars: primary human foreskin fibroblasts; actives raise or lower the signal. In short, it runs like this:
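IL-8 levels read by ELISA at 24 hours after dosing human skin fibroblast cultures. Parallel SRB staining assessed overt cytotoxicity, and gain or loss of signal was fitted against DMSO control.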

The nature of assay [8]: BSK_hDFCGF_Proliferation: Cell Proliferation Assessment in the BioMAP Diversity Plus: hDFCGF Assay (AID 2283059).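 Also: curves fitted for both rise and fall of signal versus DMSO baseline.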 Particulars: primary human foreskin fibroblasts. In a few lines: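 This proliferation readout used SRB total-protein staining of human foreskin fibroblasts […], normalized to DMSO with bidirectional curve fitting.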
A short description of assay [9]: BSK_hDFCGF_SRB: Viability Assessment in the BioMAP Diversity Plus: hDFCGF Assay (AID 2283061).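 Also: cells exposed to compound for 24 h before the read.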 Particulars: primary human foreskin fibroblasts. In short, it runs like this:
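Viability was read as total protein: after 10% TCA fixation, wells were stained with 0.1% sulforhodamine B and read at 560 nm. Primary human foreskin fibroblasts were dosed for 24 h, with bidirectional fitting versus DMSO.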

Read-out in assay [10]: TIMP metallopeptidase inhibitor 1 (TIMP1), TIMP1 (gene 7076)
Nature of the assay: BSK_hDFCGF_TIMP1: BioMAP Diversity Plus: hDFCGF Assay for TIMP metallopeptidase inhibitor 1 (TIMP1) Biomarker Activity (AID 2283062). Particulars: primary human foreskin fibroblasts; actives raise or lower the signal. In short, it runs like this: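 TIMP-1 measured by ELISA 24 h after chemical dosing of primary human skin fibroblasts, with gain or loss fitted relative to DMSO. Parallel SRB staining (560 nm) monitored overt cytotoxicity.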

Read-out in assay [11]: Monokine induced gamma interferon (MIG), CXCL9 (gene 4283)
Nature of the assay: BSK_hDFCGF_MIG: BioMAP Diversity Plus: hDFCGF Assay for Monokine induced gamma interferon (MIG) Biomarker Activity (AID 2283063). The note with it: primary human foreskin fibroblasts; actives raise or lower the signal. In a few lines: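 Human primary foreskin fibroblasts in the hDFCGF system, exposed to test chemical for 24 h; MIG measured by ELISA. Bidirectional curve fitting against DMSO negative control as activity baseline.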

Read-out in assay [12]: Matrix Metallopeptidase 1 (MMP1), MMP1 (gene 4312)
The assay is described as follows: BSK_hDFCGF_MMP1: BioMAP Diversity Plus: hDFCGF Assay for Matrix Metallopeptidase 1 (MMP1) Biomarker Activity (AID 2283064). The note with it: primary human foreskin fibroblasts; actives raise or lower the signal. In a few lines:
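ELISA read-out of MMP1 from human foreskin fibroblasts (primary skin cells), 24 h post-dose. Gain or loss of signal was fitted bidirectionally versus DMSO negative control; cytotoxicity was checked by SRB in parallel cultures.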

Read-out in assay [13]: Vascular cell adhesion molecule 1 (VCAM1), VCAM1 (gene 7412)
Nature of the assay: BSK_hDFCGF_VCAM1: BioMAP Diversity Plus: hDFCGF Assay for Vascular cell adhesion molecule 1 (VCAM1) Biomarker Activity (AID 2283065).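 As to AC50: VCAM-1 protein level quantified by ELISA after 24 h chemical exposure.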 The note with it: primary human foreskin fibroblasts; actives raise or lower the signal. In short, it runs like this:
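ELISA readout of VCAM-1 on human dermal fibroblast primary cultures, 24 h after chemical exposure. Gain or loss of signal fitted in both directions against DMSO baseline.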

Read-out in assay [14]: Plasminogen activator inhibitor-1 (PAI1), SERPINE1 (gene 5054)
The assay is described as follows: BSK_hDFCGF_PAI1: BioMAP Diversity Plus: hDFCGF Assay for Plasminogen activator inhibitor-1 (PAI1) Biomarker Activity (AID 2283066). Particulars: primary human foreskin fibroblasts; actives raise or lower the signal. In a few lines:
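PAI-1 levels in human dermal foreskin fibroblasts were quantified by ELISA 24 h after dosing, with gain or loss analysed against DMSO. Overt cytotoxicity was checked by sulforhodamine B total-protein staining in parallel cultures.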

Read-out in assay [15]: Intercellular Adhesion Molecule 1 (ICAM1), ICAM1 (gene 3383)
Nature of the assay: BSK_KF3CT_ICAM1: BioMAP Diversity Plus: KF3CT Assay for Intercellular Adhesion Molecule 1 (ICAM1) Biomarker Activity (AID 2283067). The note with it: primary human keratinocytes with fibroblasts; actives raise or lower the signal. In a few lines: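 Cell-surface ICAM-1 was measured by ELISA 24 h after dosing primary human skin keratinocytes co-cultured with fibroblasts. Parallel SRB staining tracked overt cytotoxicity. Gain or loss of signal was fitted relative to DMSO.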

Read-out in assay [16]: Interferon-gamma inducible Protein 10 (IP10), CXCL10 (gene 3627)
Nature of the assay: BSK_KF3CT_IP10: BioMAP Diversity Plus: KF3CT Assay for Interferon-gamma inducible Protein 10 (IP10) Biomarker Activity (AID 2283068). Particulars: primary human keratinocytes with fibroblasts; actives raise or lower the signal. In short, it runs like this: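 Signal is secreted/surface IP-10 by ELISA in a human primary skin co-culture of keratinocytes and foreskin fibroblasts, taken 24 h post-dosing; DMSO served as negative control.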

Assay [17] is described as follows: BSK_KF3CT_SRB: Viability Assessment in the BioMAP Diversity Plus: KF3CT Assay (AID 2283069).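 Also: read 24 h after compound addition.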 Particulars: primary human keratinocytes with fibroblasts. In a few lines: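 SRB read-out at 560 nm (0.1% stain, TCA-fixed cells) gauges overt cytotoxicity in a human skin keratinocyte–fibroblast co-culture 24 h post-dosing. Signal change was fitted bidirectionally relative to DMSO control.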

Read-out in assay [18]: TIMP metallopeptidase inhibitor 2 (TIMP2), TIMP2 (gene 7077)
The assay is described as follows: BSK_KF3CT_TIMP2: BioMAP Diversity Plus: KF3CT Assay for TIMP metallopeptidase inhibitor 2 (TIMP2) Biomarker Activity (AID 2283071). The note with it: primary human keratinocytes with fibroblasts; actives raise or lower the signal. In short, it runs like this: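 TIMP-2 measured by ELISA at 24 h in human keratinocyte/fibroblast primary co-cultures exposed to chemicals. Both increases and decreases were fitted against DMSO. Parallel cultures were stained with SRB for total protein as an overt-cytotoxicity check.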

Read-out in assay [19]: urokinase plasminogen activator (uPA), PLAU (gene 5328)
The assay is described as follows: BSK_KF3CT_uPA: BioMAP Diversity Plus: KF3CT Assay for urokinase plasminogen activator (uPA) Biomarker Activity (AID 2283075). Particulars: primary human keratinocytes with fibroblasts; actives raise or lower the signal. In short, it runs like this: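 Skin co-culture (keratinocytes + foreskin fibroblasts), human primary; 24 h post-dose; uPA by ELISA; gain/loss fit vs DMSO baseline.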

Read-out in assay [20]: CD40, CD40 (gene 958)
Nature of the assay: BSK_LPS_CD40: BioMAP Diversity Plus: LPS Assay for CD40 Biomarker Activity (AID 2283076). Particulars: primary human HUVEC with PBMC; actives raise or lower the signal. In a few lines:
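In the LPS system of human endothelial cells with peripheral blood mononuclear cells, CD40 levels were read by ELISA 24 h post-treatment. Signal changes in either direction were fitted against the DMSO baseline, with parallel SRB protein staining.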

The structures appear in SMILES notation. Activity calls are given as the source filed them. The calls were made as follows: active = hit-call score of the fitted dose curve at least 0.9, where 1 is the maximum; inactive = score below 0.9.

By AC50 is commonly meant the midpoint of the concentration-response curve, whichever way the signal moves.

For `CC(C)(c1cc(Cl)c(O)c(Cl)c1)c1cc(Cl)c(O)c(Cl)c1`, the AC50 is 31.6 µM (active) in [1]; 10.9 µM (active) in assay [2]; 11.5 µM (active) in assay [3]; 32.5 µM (active) in assay [4]; 20 µM (active) in assay [5]; 28.5 µM (active) in [7]. Moreover, the half-maximal activity concentration (AC50) is 7.69 µM (active) in assay [8]; 16.5 µM (active) in assay [9]; 11 µM (active) in assay [10]; 14.8 µM (active) in assay [11]; 11.1 µM (active) in assay [12]; 10.5 µM (active) in assay [13]. Further, the AC50 is 6.66 µM (active) in [14]; 7.95 µM (active) in [15]; 7.37 µM (active) in assay [16]; 5.15 µM (active) in assay [17]; 5.51 µM (active) in assay [18]; 9.27 µM (active) in assay [19]. For the same compound, the AC50 in [20] was 17.3 µM (active). Further, in assay [6], the result was inactive.
Take `C=CCN(CC=C)C(=O)C(Cl)Cl`: the result in assay [1], in assay [2], in assay [3], in [4], in assay [5] and in assay [6] was inactive. Besides, the outcome in assay [7], in assay [8], in assay [9], in assay [10], in assay [11] and in assay [12] was inactive. In addition, the result in assay [13], in assay [14], in assay [15], in [16], in assay [17] and in assay [18] was inactive. Besides, the result in [19] and in assay [20] was inactive.
For `CCc1cc(C)cc(CC)c1-c1c(OC(=O)C(C)(C)C)n2n(c1=O)CCOCC2`, the result in assay [1], in [3], in [4], in [5], in [6] and in [7] was inactive. In addition, the outcome in [10], in [11], in [12], in assay [13], in assay [15] and in assay [16] was inactive. In addition, the outcome in assay [17], in assay [19] and in [20] was inactive. Also, the AC50 in [2] is 8.26 µM (active); in assay [8], 25.2 µM (active); in assay [9] it was 31.5 µM (active); in [14], 3.97 µM (active); in assay [18] it was 3.97 µM (active).
As for `Clc1ccc(-c2ccccc2)cc1`, the outcome in assay [1], in assay [2], in assay [3], in [4], in assay [5] and in [6] was inactive. Further, the result in assay [7], in assay [8], in [9], in assay [10], in assay [11] and in assay [12] was inactive. In addition, the outcome in assay [13], in assay [14], in assay [15], in assay [16], in assay [17] and in [18] was inactive. The outcome in assay [19] and in [20] was inactive.
